Results with a measured potency or affinity are listed apart.

Data on 28 compounds can be found in ChEMBL document CHEMBL4513146, “CO-ADD screening of Karazin Kharkiv National University (Ukraine) compounds”.

In one assay the test system is Klebsiella pneumoniae. The conditions noted are these: Concentration 32 ug.mL-1;; ASSAY_TEST Inhibition of Bacterial Growth; detection method Absorption (OD600); MEDIA CAMHB; plate type 384well; NBS; CORNING #3640; time 18 hr.
For the next assay, the system named is Candida albicans. To be noted: Concentration 32 ug.mL-1; ASSAY_TEST Inhibition of Fungal Growth; detection method Absorption (OD530).
The next assay deals with Cryptococcus neoformans. The conditions noted are these: Concentration 32 ug.mL-1; ASSAY_TEST Inhibition of Fungal Growth; detection method Resazurin; Absorption (OD600-OD570); plate type 384well; NBS; CORNING #3640.

Take `COc1ccccc1-n1ccn2c(SCc3ccccc3F)nnc2c1=O`: the Inhibition in the assay with Klebsiella pneumoniae is on record as 11.1%; in the assay with Candida albicans, 2.31%; in the assay on Cryptococcus neoformans, -5.25%.

As to `CCc1cccc(NC(=O)Cn2nc3ccc(SC(C)(C)C)nn3c2=O)c1`, the Inhibition with Klebsiella pneumoniae is reported as 16.66%; in the assay on Candida albicans, 3.39%; with Cryptococcus neoformans it was -23.79%.

For `Cc1nnc2ccc(S(=O)(=O)N(Cc3ccc(F)cc3)c3cc(F)cc(F)c3)cn12`, the Inhibition in the assay with Klebsiella pneumoniae was 9.19%; in the assay on Candida albicans it was 0.51%; in the assay on Cryptococcus neoformans, -14.68%.

As for `Cc1ccc(-c2cc3c4nn(CC(=O)Nc5ccccc5Cl)c(=O)n4ccn3n2)cc1`, the Inhibition is given as 2.6% in the assay with Klebsiella pneumoniae, 0.36% in the assay on Candida albicans and -23.03% in the assay with Cryptococcus neoformans.

For `Cc1ccc(-c2cc3c4nn(CC(=O)Nc5ccccc5Br)c(=O)n4ccn3n2)cc1C`, the Inhibition with Klebsiella pneumoniae is 18.24%; in the assay on Candida albicans, -0.22%; in the assay with Cryptococcus neoformans it was -11.06%.

On to `O=c1c2nnc(SCc3ccccc3F)n2ccn1-c1ccc(Br)cc1`, for which the Inhibition in the assay on Klebsiella pneumoniae is reported as 15.43%; with Candida albicans, 3.99%; in the assay on Cryptococcus neoformans, -9.71%.

As to `Cc1ccc(CN(c2ccc(C(C)C)cc2)S(=O)(=O)c2cccn3c(C)nnc23)cc1`, the Inhibition in the assay with Klebsiella pneumoniae is reported as 0.92%; in the assay with Candida albicans, 1.03%; in the assay with Cryptococcus neoformans it was -9.63%.

Consider `N#CCSc1nnc2c(=O)n(-c3ccc(Br)cc3)ccn12`, for which the Inhibition in the assay on Klebsiella pneumoniae is reported as 12.03%; with Candida albicans it was 1.63%; with Cryptococcus neoformans, -7.07%.

As to `CCC(Sc1nnc2c(=O)n(-c3cccc(OC)c3)ccn12)C(=O)Nc1ccccc1C` (centres undefined), the Inhibition in the assay with Klebsiella pneumoniae was 4.33%; with Candida albicans, 0.82%; with Cryptococcus neoformans, -7.71%.

Take `Cc1ccc(-c2cc3c4nn(CC(=O)NC5CCCC5)c(=O)n4ccn3n2)cc1C`: the Inhibition in the assay on Klebsiella pneumoniae is reported as 3.15%; with Candida albicans, 6.8%; in the assay with Cryptococcus neoformans, -13.73%.

`Cc1ccc(Sc2nccn3c(=O)n(CC(=O)Nc4c(C)cc(C)cc4C)nc23)c(C)c1`: the Inhibition is 17.85% in the assay on Klebsiella pneumoniae, -0.74% in the assay on Candida albicans and -21.38% with Cryptococcus neoformans.

As for `Cc1ccc(-c2ccc3nn(Cc4cccc(F)c4)c(=O)n3n2)cc1C`, the results for the Inhibition with Klebsiella pneumoniae, with Candida albicans and in the assay with Cryptococcus neoformans were 7.96%, 2.65% and -8.66%, respectively.

As for `CCOc1ccc(-n2ccn3c(SCC(=O)Nc4ccc(CC)cc4)nnc3c2=O)cc1`, the Inhibition in the assay with Klebsiella pneumoniae was 16.87%; in the assay on Candida albicans, 2.31%; in the assay on Cryptococcus neoformans, -18.11%.

Consider `Cc1nnc2c(SCC(=O)N3CCN(c4ccccc4F)CC3)nc3ccccc3n12`, for which the Inhibition is 10.03% in the assay on Klebsiella pneumoniae, 8.32% in the assay with Candida albicans and -3.27% in the assay on Cryptococcus neoformans.

Consider `CCOC(=O)c1ccc(NC(=O)Cn2nc3ccc(Sc4ccccc4)nn3c2=O)cc1`, for which the Inhibition in the assay with Klebsiella pneumoniae is reported as 5.75%; in the assay with Candida albicans it was 4.06%; with Cryptococcus neoformans, -9.53%.

Consider `O=C(CSc1nnc2c(=O)n(-c3ccc(F)cc3)ccn12)NCC1CCCO1` (centres undefined), for which the Inhibition is 7.61% in the assay on Klebsiella pneumoniae, 4.29% in the assay on Candida albicans and -18.42% with Cryptococcus neoformans.

Regarding `CCc1ccc(NC(=O)Cn2nc3c4cc(-c5ccc(Cl)cc5)nn4ccn3c2=O)cc1`, the Inhibition with Klebsiella pneumoniae is reported as 19.83%; in the assay with Candida albicans, 3.83%; in the assay on Cryptococcus neoformans, -20.86%.

As to `COc1ccc(CNC(=O)CCc2nnc3c(N4CCCCC4)nc4ccccc4n23)cc1OC`, the figures for the Inhibition with Klebsiella pneumoniae, in the assay with Candida albicans and with Cryptococcus neoformans were 15.18%, 6.91% and -22.66%, respectively.

For `Cc1cccc(NC(=O)Cn2nc3c4cc(-c5ccc(F)cc5)nn4ccn3c2=O)c1C`, the Inhibition is recorded as 6.39% with Klebsiella pneumoniae, 16.67% in the assay with Candida albicans and -22.65% in the assay on Cryptococcus neoformans.

`CCC(Sc1nnc2c(=O)n(-c3ccccc3)ccn12)C(=O)Nc1ccc(OC)cc1OC` (centres undefined): the figures for the Inhibition in the assay on Klebsiella pneumoniae, in the assay on Candida albicans and in the assay on Cryptococcus neoformans were 9.44%, 2.91% and -10.74%, respectively.

With `CC(C)c1nnc2c(=O)n(CC(=O)Nc3cccc(Cl)c3)c3ccccc3n12`, the figures for the Inhibition in the assay with Klebsiella pneumoniae, in the assay with Candida albicans and with Cryptococcus neoformans were 4.29%, 3.06% and -36.03%, respectively.

Turning to `O=c1n(Cc2cccc(C(F)(F)F)c2)nc2c(S(=O)(=O)N3CCCC3)cccn12`, the Inhibition with Klebsiella pneumoniae is given as 13.65%; in the assay on Candida albicans, 1.01%; in the assay with Cryptococcus neoformans it was -8.52%.

Take `COc1ccc(NC(=O)Cn2nc3c(Sc4ccccc4)nccn3c2=O)cc1`: the Inhibition is 7.48% with Klebsiella pneumoniae, 1.47% with Candida albicans and -16% with Cryptococcus neoformans.

In the case of `O=c1n(Cc2ccc3c(c2)OCO3)nc2c(S(=O)(=O)N3CCCCC3)cccn12`, the Inhibition in the assay on Klebsiella pneumoniae is listed as 10.73%; in the assay with Candida albicans, 3.52%; in the assay with Cryptococcus neoformans it was -6.79%.

Consider `CCOC(=O)c1ccccc1NC(=O)Cn1nc2ccc(C(=O)Nc3ccc(OC)cc3)cn2c1=O`, for which the figures for the Inhibition in the assay on Klebsiella pneumoniae, with Candida albicans and with Cryptococcus neoformans were -1.54%, 25.24% and -9.29%, respectively.

Turning to `CCOC(=O)c1ccc(NC(=O)Cn2nc3c4cc(-c5ccc(Cl)cc5)nn4ccn3c2=O)cc1`, the results for the Inhibition in the assay on Klebsiella pneumoniae, in the assay with Candida albicans and with Cryptococcus neoformans were 8.16%, 4.56% and -16.17%, respectively.

With `Cc1nnc2ccc(S(=O)(=O)N(Cc3cccc(F)c3)c3ccc4c(c3)OCO4)cn12`, the Inhibition in the assay with Klebsiella pneumoniae is on record as 1.28%; in the assay with Candida albicans, 3.36%; with Cryptococcus neoformans, -7.24%.

Take `Cc1cccc(N(Cc2cccc(F)c2)S(=O)(=O)c2cccn3c(C)nnc23)c1`: the Inhibition is 14.45% in the assay on Klebsiella pneumoniae, 2.26% with Candida albicans and -8.56% in the assay with Cryptococcus neoformans.
